Assay results from PubChem BioAssay (NCATS).
Records with an inconclusive call do not appear. Activity calls are given as the source filed them. Unless noted, calls come from the whole dose curve; as a rule, active = well fitted curve in the direction sought with a large enough effect; inconclusive = small, poorly fitted or top-dose-only effect, or another doubt; inactive = no such curve, though single readings can be large; an effect the other way counts as inactive or inconclusive.

How the values were obtained:
[1] = Confirmation and Secondary Assay for Modulators of Hemoglobin Beta Chain Splicing at IVS2 654 locus (AID 910);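 note: HeLa cells stably carrying EGFP split by mutant beta-globin IVS2-654 intron; per-well total GFP intensity by laser scanning cytometry after 2-day treatment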
Summary of the method: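 Readout: per-well total peak green fluorescence (488 nm ex, 500–520 nm em) from objects 5–250 µm, reflecting correct splicing of an EGFP-654 reporter. Compounds were applied for 2 days at 37 °C to overnight-plated HeLa EGFP-654 cells; controls were DMSO and 500 nM IVS2-654 PNA.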

[2] = Confirmation and Secondary Assay for Modulators of Hemoglobin Beta Chain Splicing at IVS2 705 locus (AID 930);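 note: HeLa cells stably expressing the EGFP-705 splicing reporter; series mostly up to about 46 µM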
Summary of the method: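 Restored EGFP fluorescence after 2-day compound exposure reports splicing correction in IVS2-705 EGFP reporter HeLa cells; positive control was 500 nM splice-blocking PNA oligo. Signal measured as well total peak GFP intensity (488 nm excitation).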

[3] = Cell Viability - LYMP2-001 (AID 921); note: series mostly up to about 92 µM; nearly all actives have a fitted effect of over 70% in size
Summary of the method: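 Steps: seed 2500 lymphoblastoid cells/well; 5 hr, 37 C; add compound; 24 hr, 37 C; CellTiter-Glo reagent, 30 min room temperature; read luminescence. Concentration-response modeled by Hill equation for AC50.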

[4] = MultiTox-Fluor Cytotoxicity Assay - LYMP1-001 - Dead Cells (AID 946)
Summary of the method: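 LYMP1-001 lymphoblastoid cells (2500/well) treated 16 h at 37 C. Dead-cell protease cleavage of bis-AAF-R110 read at Ex/Em 485/520. Normalized to DMSO and 15 uM tetraoctylammonium bromide; AC50 from Hill fits.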

[5] = Cell Viability - LYMP1-002 - Assay at 16 hr (AID 948)
Summary of the method: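 Seed 2500 LYMP1-002 cells per well in complete medium and hold 5 hr at 37 C. Add compound across a concentration series and incubate 16 hr at 37 C. Add CellTiter-Glo, wait 30 min at room temperature, read luminescence.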

[6] = MultiTox-Fluor Cytotoxicity Assay - LYMP1-002 - Live Cells (AID 955)
Summary of the method: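 After 16 h compound exposure at 37 C, live LYMP1-002 lymphoblastoid cells (2500/well) were quantified by cleavage of cell-permeant GF-AFC substrate, read at 405/510 nm after 60 min. Concentration-response fitted with Hill equation for AC50.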

[7] = MultiTox-Fluor Cytotoxicity Assay - LYMP1-002 - Dead Cells (AID 960); note: nearly all actives have a fitted effect of over 60% in size
Summary of the method: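 Dead-cell fluorescence (Ex/Em 485/520) after 16 h compound exposure at 37 C of LYMP1-002 lymphoblastoid cells in complete medium; AC50 by Hill equation, with data scaled between DMSO and 15 uM tetraoctylammonium bromide.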

[8] = MultiTox-Fluor Cytotoxicity Assay - LYMP1-003 - Dead Cells (AID 961); note: nearly all actives have a fitted effect of over 70% in size
Summary of the method: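 LYMP1-003 human lymphoblastoid cells (2500/well) exposed to compound 16 h at 37 C in complete medium; dead-cell protease read with bis-AAF-R110 fluorescence (Ex/Em 485/520) after 60 min at room temperature. Normalized to DMSO and 15 uM tetraoctylammonium bromide; AC50 from Hill fit.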

[9] = MultiTox-Fluor Cytotoxicity Assay - LYMP1-003 - Live Cells (AID 962);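 note: cytotoxic hits lower the live-cell protease signal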
Summary of the method: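 Live-cell protease activity (GF-AFC substrate, 405/510 nm, 60 min at room temperature) after 16 h, 37 C compound exposure of human lymphoblastoid LYMP1-003 cells; concentration-response fitted to the Hill equation for AC50.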

[10] = Cell Viability - LYMP1-003 - Assay at 24 hr (AID 963)
Summary of the method: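 Concentration-response qHTS: ATP loss measured by CellTiter-Glo luminescence after 24 h compound exposure at 37 C. Cells were LYMP1-003 human lymphoblastoid, 2500 per well. AC50 derived via standard Hill equation modeling.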

[11] = Cell Viability - LYMP1-003 - Assay at 40 hr (AID 964); note: series mostly up to about 92 µM; nearly all actives have a fitted effect of over 60% in size
Summary of the method: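 Viability is taken as cellular ATP, read by CellTiter-Glo luminescence after 40 h of compound exposure at 37 C. Cells: human lymphoblastoid line LYMP1-003 at 2500/well; AC50 values derived by Hill-equation fitting of concentration-response data.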

[12] = Cell Viability - LYMP2-003 (AID 965);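 note: cells exposed to compounds for 24 h before reading; nearly all actives have a fitted effect of over 50% in size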
Summary of the method: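 Seed 2500 lymphoblastoid cells/well; incubate 5 hr, 37 C; add compounds; incubate 24 hr, 37 C; add CellTiter-Glo, 30 min RT; read luminescence. AC50 from Hill fit.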

[13] = Cell Viability - LYMP2-004 (AID 966); note: nearly all actives have a fitted effect of over 65% in size
Summary of the method: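 AC50 values come from Hill modelling of concentration-dependent loss of intracellular ATP, measured by CellTiter-Glo luminescence. Human LYMP2-004 lymphoblastoid cells (2500/well) were exposed to compound for 24 h at 37 C.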

[14] = target: Cytochrome P450 2C19 (Homo sapiens) (UniProt P33261); experiment: qHTS Assay for Inhibitors and Substrates of Cytochrome P450 2C19 (AID 899); note: nearly all actives have a fitted effect of over 60% in size; note: potency is the fitted concentration of half-maximal effect
Summary of the method: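 5nM enzyme + 10uM Luciferin-H EGE (=KM), 50mM KPO4; cpd pin-transferred, 10 min 37C; NADPH regen, 60 min 37C; stopped w/ luciferin detection reagent, 20 min; luminescence. Normalized to 57uM ketoconazole (AC100).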

[15] = qHTS Assay for Identification of Small Molecule Agonists for Thrombopoietin (TPO) Signaling Pathway (AID 917)
Summary of the method: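 Cell-based luciferase reporter screen. Mouse Ba/F3 line stably expressing human TPO receptor; IL-3 removed overnight before plating. Co-treatment with compound and EC50 TPO (26 pM), 24 hrs at 37 C, then luminescence.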

[16] = target: Muscarinic acetylcholine receptor M1 (Rattus norvegicus) (UniProt P08482); experiment: qHTS Assay for Antagonists of Acetylcholine Muscarinic M1 Receptor: Kinetic Measurement of Intracellular Calcium Response (AID 943);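 note: Fluo-4 calcium signal as peak divided by basal fluorescence over 4 min; series mostly up to about 35 µM; nearly all actives have a fitted effect of over 75% in size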
Summary of the method: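 Antagonism measured as reduction of carbachol-evoked (EC80, 100 nM final) calcium flux in rat M1-CHO cells after 10 min compound exposure. Fluo-4 signal read kinetically; ratio of maximal to basal fluorescence.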

[17] = target: Muscarinic acetylcholine receptor M1 (Rattus norvegicus) (UniProt P08482); experiment: qHTS Assay for Antagonists of Acetylcholine Muscarinic M1 Receptor: Measurement of IP-One Response (AID 944); note: nearly all actives have a fitted effect of over 75% in size
Summary of the method: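 IP1 accumulation measured via TR-FRET between d2-IP1 and Eu-cryptate anti-IP1 antibody after carbachol (200 nM, EC80) stimulation for 30 min; rat M1-transfected CHO cells received compound 10 min before agonist.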

[18] = target: Pyruvate kinase (Leishmania mexicana) (UniProt Q27686); experiment: qHTS Validation Assay for Inhibitors of Leishmania Mexicana Pyruvate Kinase (AID 945)
Summary of the method: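 Purified LmPYK (E451W mutant, 0.2 nM) was incubated 1 h at room temperature with 0.5 mM PEP and 0.1 mM ADP in 50 mM imidazole pH 7.2, 50 mM KCl, 7 mM MgCl2; ATP formed was read by PKLight luminescence, normalized to DMSO wells.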

[19] = target: Pyruvate kinase PKM (Homo sapiens) (UniProt P14618); experiment: qHTS Assay for Activators of Human Muscle Pyruvate Kinase (AID 954; active = well fitted curve in the direction sought with a large enough effect, not every such curve was filed as active)
Summary of the method: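 Compound pinned into substrate mix (0.5 mM PEP, 0.1 mM ADP), then 0.1 nM PKM2 added; 1 h, RT. Stop/detection luciferase reagent added, luminescence read. Normalized to no-inhibition and no-enzyme or reference-inhibitor controls.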

Measured: Potency

Cytochrome P450 2C19 (Homo sapiens), sequence (P33261 whole entry, looked up): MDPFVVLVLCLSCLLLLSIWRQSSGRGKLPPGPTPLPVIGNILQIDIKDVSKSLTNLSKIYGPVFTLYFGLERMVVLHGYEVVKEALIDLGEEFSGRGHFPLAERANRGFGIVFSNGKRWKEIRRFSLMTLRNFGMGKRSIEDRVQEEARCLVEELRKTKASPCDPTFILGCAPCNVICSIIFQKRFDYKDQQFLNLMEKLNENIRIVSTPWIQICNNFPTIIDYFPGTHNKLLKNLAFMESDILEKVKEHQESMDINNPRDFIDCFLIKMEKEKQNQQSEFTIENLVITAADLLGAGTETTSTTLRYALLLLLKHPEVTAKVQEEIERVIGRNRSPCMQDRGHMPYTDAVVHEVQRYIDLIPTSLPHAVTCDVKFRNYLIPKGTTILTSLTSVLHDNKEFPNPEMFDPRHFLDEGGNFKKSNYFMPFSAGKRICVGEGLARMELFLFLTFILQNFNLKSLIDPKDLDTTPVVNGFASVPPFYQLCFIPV
Muscarinic acetylcholine receptor M1 (Rattus norvegicus), sequence (P08482 whole entry, looked up): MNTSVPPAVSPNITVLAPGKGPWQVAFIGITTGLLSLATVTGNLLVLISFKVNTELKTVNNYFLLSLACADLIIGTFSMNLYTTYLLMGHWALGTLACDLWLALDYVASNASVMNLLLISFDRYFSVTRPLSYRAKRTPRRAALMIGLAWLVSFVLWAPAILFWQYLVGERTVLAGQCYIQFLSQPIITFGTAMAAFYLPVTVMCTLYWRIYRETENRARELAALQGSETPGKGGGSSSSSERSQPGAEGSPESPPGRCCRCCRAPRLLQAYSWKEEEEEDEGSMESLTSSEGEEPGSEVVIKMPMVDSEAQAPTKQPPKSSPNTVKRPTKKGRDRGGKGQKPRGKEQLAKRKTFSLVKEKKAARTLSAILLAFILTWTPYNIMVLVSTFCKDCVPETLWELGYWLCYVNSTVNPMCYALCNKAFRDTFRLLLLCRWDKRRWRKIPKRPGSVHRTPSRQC
Pyruvate kinase (Leishmania mexicana), sequence (Q27686 2-499 E452W): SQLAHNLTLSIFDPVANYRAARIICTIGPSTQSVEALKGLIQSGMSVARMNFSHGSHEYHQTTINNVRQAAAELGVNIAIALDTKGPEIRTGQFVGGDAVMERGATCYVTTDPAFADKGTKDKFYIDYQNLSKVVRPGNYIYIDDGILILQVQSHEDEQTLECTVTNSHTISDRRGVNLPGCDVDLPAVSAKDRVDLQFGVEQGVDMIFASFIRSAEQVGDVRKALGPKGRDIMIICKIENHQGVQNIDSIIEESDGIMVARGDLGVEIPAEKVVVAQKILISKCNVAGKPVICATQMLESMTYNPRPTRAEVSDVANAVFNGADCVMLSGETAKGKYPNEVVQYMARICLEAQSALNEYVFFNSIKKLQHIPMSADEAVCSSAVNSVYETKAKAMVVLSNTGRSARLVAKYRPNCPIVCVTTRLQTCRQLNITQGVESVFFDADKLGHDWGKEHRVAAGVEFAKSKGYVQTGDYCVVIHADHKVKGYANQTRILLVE
Pyruvate kinase PKM (Homo sapiens), sequence (P14618 whole entry, looked up): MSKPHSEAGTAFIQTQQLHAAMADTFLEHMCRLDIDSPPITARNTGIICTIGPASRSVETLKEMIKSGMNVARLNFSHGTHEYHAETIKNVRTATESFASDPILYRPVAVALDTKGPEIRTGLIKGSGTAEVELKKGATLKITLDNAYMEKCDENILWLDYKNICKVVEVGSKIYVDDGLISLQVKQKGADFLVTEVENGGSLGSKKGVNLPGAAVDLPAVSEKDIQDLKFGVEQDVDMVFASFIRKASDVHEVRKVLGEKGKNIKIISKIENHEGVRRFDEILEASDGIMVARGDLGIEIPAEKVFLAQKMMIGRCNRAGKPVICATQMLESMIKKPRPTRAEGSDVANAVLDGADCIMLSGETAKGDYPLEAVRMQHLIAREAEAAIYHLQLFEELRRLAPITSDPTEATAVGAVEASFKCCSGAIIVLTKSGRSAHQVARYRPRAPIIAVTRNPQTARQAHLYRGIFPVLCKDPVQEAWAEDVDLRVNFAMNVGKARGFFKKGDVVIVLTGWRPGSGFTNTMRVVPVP

NS(=O)(=O)c1cc2c(cc1C(F)(F)F)NCNS2(=O)=O
inactive: [1] | [2]

CC(=O)NS(=O)(=O)c1ccc(N)cc1
not listed: [14] | [15] | [16] | [17] | [18] | [19]
inactive: all other assays above

NC(=O)c1ccc([N+](=O)[O-])cc1Cl
inactive: [1] | [2]

CC(=O)Nc1cccc(O)c1
not listed: [14] | [15] | [16] | [17] | [18] | [19]
inactive: all other assays above

NC(=O)NC1NC(=O)NC1=O (stereo not given)
inactive: [1] | [2]

CCc1cccc(CC)c1NC(=O)CN(CC(=O)O)CC(=O)O
inactive: [14]

CN1C(C)(C)CCCC1(C)C
inactive: [1] | [15] | [2] | [16] | [17] | [18] | [19]

CCS(=O)(=O)CCn1c([N+](=O)[O-])cnc1C
inactive: [1] | [2]

CC1CCc2cc(F)cc3c(=O)c(C(=O)O)cn1c23 (stereo not given)
inactive: [1] | [2]

O=C1c2ccccc2S(=O)(=O)N1CCCCN1CCN(c2ncccn2)CC1
active: [14] 631 nM

Nc1ccc(S(=O)(=O)c2ccc(N)cc2)cc1
not listed: [14] | [15] | [16] | [17] | [18] | [19]
inactive: all other assays above

CCCCC1(COC(=O)CCC(=O)O)C(=O)N(c2ccccc2)N(c2ccccc2)C1=O
inactive: [1] | [2]

CC1CC(OC(=O)c2ccccc2O)CC(C)(C)C1 (stereo not given)
not listed: [14] | [15] | [16] | [17] | [18] | [19]
inactive: all other assays above

CC(=O)Nc1ccccc1
not listed: [14] | [15] | [16] | [17] | [18] | [19]
inactive: all other assays above

CC(=O)OCC(COC(C)=O)OC(C)=O
not listed: [14] | [15] | [16] | [17] | [18] | [19]
inactive: all other assays above

O=C(O)c1ccccc1C(=O)Nc1ccc(S(=O)(=O)Nc2nccs2)cc1
inactive: [1] | [2]

O=C(O)CCCCC1CCSS1 (stereo not given)
not listed: [14] | [15] | [16] | [17] | [18] | [19]
inactive: all other assays above

CNCc1ccccc1
inactive: [1] | [2]

C[N+]1(C)CCCC(OC(=O)C(O)(c2ccccc2)c2ccccc2)C1 (stereo not given)
inactive: [1] | [2]

NS(=O)(=O)c1ccc(C(=O)O)cc1
inactive: [14]

O=c1[nH]cnc2nc[nH]c12
inactive: [1] | [2]

O=C(Cn1ccnc1[N+](=O)[O-])NCCO
inactive: [14] | [1] | [2]

CCCCCC(C)N (stereo not given)
inactive: [1] | [2]

CC(=O)SC[C@@H](Cc1ccccc1)C(=O)NCC(=O)OCc1ccccc1
active: [14] 126 nM

Cc1cccc(C(=O)O)c1O
inactive: [1] | [2]

O=C(O)c1cc(=O)c2ccccc2o1
inactive: [1] | [2]

CC(=O)NCc1c(I)c(NC(C)=O)c(I)c(C(=O)O)c1I
inactive: [1] | [2]

C=CCSCC1Nc2cc(Cl)c(S(N)(=O)=O)cc2S(=O)(=O)N1 (stereo not given)
inactive: [1] | [2]

CCOC(N)=O
inactive: [1] | [2]

COc1ccc(O)cc1
not listed: [1] | [2] | [14] | [15] | [16] | [17] | [18] | [19]
inactive: all other assays above

O=C(O)c1ccccc1OP(=O)(O)O
inactive: [1] | [2]
